In PubChem BioAssay (NCATS):
“And” between values parts separate entries of the source, which are not always exact repeats. Equal entries are not always repeated. Results filed as inconclusive are left out. Where a call stands in place of a potency, no number is given. The source made the active and inactive calls. Unless noted, the call rests on the fitted dose curve; in most records, active means well fitted curve in the direction sought with a large enough effect; inconclusive means small, poorly fitted or top-dose-only effect, or another doubt; inactive means no such curve, though single readings can be large; an effect the other way counts as inactive or inconclusive.

What was measured:
[1] = biological target: Cellular tumor antigen p53 (Homo sapiens) (UniProt P04637); test: Primary qHTS for small molecule compounds that upregulate eGFP-tagged delta133p53alpha (in N-terminal) cells. (AID 2060322); conditions: NCI-H358 eGFP-delta133p53alpha fluorescence, 24 h; activation: stronger effect = higher value;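 further: cells pre-induced with doxycycline then dosed without doxycycline; nearly all actives have a fitted effect of over 75% in size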
In short: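 NCI-H358 cells pre-induced 24 h with 10 ng/ml doxycycline for eGFP-delta133p53alpha, plated dox-free and exposed 24 h at 37C to titrated compounds. Fixed, Hoechst-stained; gated GFP peak intensity by laser scanning cytometry, normalized to DMSO (0%) and 57.5 uM 5-azacytidine (100%).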

[2] = biological target: Cellular tumor antigen p53 (Homo sapiens) (UniProt P04637); test: Primary qHTS for small molecule compounds that upregulate eGFP-tagged delta133p53alpha (in C-terminal) cells. (AID 2060324); conditions: NCI-H358 delta133p53alpha-eGFP (C-terminal tag), GFP fluorescence imaging, 24 h; series mostly up to 57.5 µM
In short: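 Doxycycline (100 ng/ml, 24 h) first induced the eGFP fusion in NCI-H358 C-terminal-tag cells. Washed-out cells then received titrated compounds for 24 h at 37 °C before paraformaldehyde fixation, Hoechst staining and cytometric GFP quantification.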

[3] = biological target: Aldehyde dehydrogenase, mitochondrial (Homo sapiens) (UniProt P05091); test: qHTS for Inhibitors of the Aldehyde Dehydrogenase Family (ALDH2) Validation screens (AID 2061302; active means well fitted inhibition curve with a large enough effect; title and protocol of this record describe different tests); conditions: ALDH inhibition qHTS; series mostly up to 42.6 µM
[4] = biological target: Retinaldehyde dehydrogenase 3 (Homo sapiens) (UniProt P47895); test: qHTS for Inhibitors of the Aldehyde Dehydrogenase Family (ALDH1A3) Validation screen (AID 2061312); conditions: ALDH1A3 enzyme inhibition qHTS validation, fluorescence; series mostly up to 84.7 µM; further: nearly all actives have a fitted effect of over 45% in size
[5] = BET inhibitor-based combinations targeting novel dependencies in MECOM-rearranged (r) AML: SET-2 cell line (AID 2202231); conditions: SET-2 AML cells viability, CellTiter-Glo luminescence, 48 h; viability: stronger effect = lower value, concentration not given here; further: nearly all actives have a fitted effect of over 35% in size
In short: (§1)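 Cells were plated at 500 per well and exposed to an 11-point dose series of each drug for 48 hr. Viability was measured by CellTiter-Glo luminescence, normalized to DMSO and empty-well controls, and summarized as AUC and per-cell-line Z-AUC.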

[6] = BET inhibitor-based combinations targeting novel dependencies in MECOM-rearranged (r) AML: AML-194 cell line (AID 2202237; further: nearly all actives have a fitted effect of over 40% in size; further: potency means the concentration at half of the fitted maximal effect); conditions: AML-194 (MECOM-r AML) viability, CellTiter-Glo, 48 h; series mostly up to 46 µM
In short: as §1

[7] = biological target: Aldehyde dehydrogenase 1A1 (Homo sapiens) (UniProt P00352); test: qHTS for Inhibitors of the Aldehyde Dehydrogenase Family (ALDH1A1) Confirmatory screens (AID 2061316); conditions: ALDH inhibition qHTS; series mostly up to 47.3 µM; further: nearly all actives have a fitted effect of over 65% in size; further: potency means the concentration at half of the fitted maximal effect
[8] = BET inhibitor-based combinations targeting novel dependencies in MECOM-rearranged (r) AML: OCI-AML3 cell line (AID 2202232); conditions: CellTiter-Glo luminescence, 48 h; Potency: OCI-AML3 viability; series mostly up to 46 µM; further: nearly all actives have a fitted effect of over 35% in size; further: potency means the concentration at half of the fitted maximal effect
In short: as §1

[9] = BET inhibitor-based combinations targeting novel dependencies in MECOM-rearranged (r) AML: MV-4-11 cell line (AID 2202233); conditions: MV-4-11 AML viability, CellTiter-Glo luminescence, 48 h; series mostly up to 46 µM; further: potency means the concentration at half of the fitted maximal effect; nearly all actives have a fitted effect of over 45% in size
In short: (§2)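 Activity is given as area under the curve and as Z-AUC, mean-centred within each cell line. It comes from 11-point dose curves normalized to DMSO and empty wells. CellTiter-Glo luminescence was read after 48 hr drug exposure of 500 cells/well.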

[10] = BET inhibitor-based combinations targeting novel dependencies in MECOM-rearranged (r) AML: HNT-34 cell line (AID 2202234); conditions: HNT-34 AML viability, CellTiter-Glo luminescence, 48 h; series mostly up to 46 µM; further: potency means the concentration at half of the fitted maximal effect; nearly all actives have a fitted effect of over 35% in size
In short: as §2

[11] = BET inhibitor-based combinations targeting novel dependencies in MECOM-rearranged (r) AML: AML-191 cell line (AID 2202236; further: potency means the concentration at half of the fitted maximal effect; nearly all actives have a fitted effect of over 35% in size); conditions: AML-191 viability, CellTiter-Glo luminescence, 48 h; series mostly up to 46 µM
In short: as §1

[12] = BET inhibitor-based combinations targeting novel dependencies in MECOM-rearranged (r) AML: UCSD-AML1 cell line (AID 2202235); conditions: UCSD-AML1 AML cells viability, CellTiter-Glo, 48 h; series mostly up to 46 µM; further: nearly all actives have a fitted effect of over 40% in size; further: potency means the concentration at half of the fitted maximal effect
In short: as §2

Sequence of Cellular tumor antigen p53 (Homo sapiens) (P04637 whole entry, looked up, the tested form may be a part): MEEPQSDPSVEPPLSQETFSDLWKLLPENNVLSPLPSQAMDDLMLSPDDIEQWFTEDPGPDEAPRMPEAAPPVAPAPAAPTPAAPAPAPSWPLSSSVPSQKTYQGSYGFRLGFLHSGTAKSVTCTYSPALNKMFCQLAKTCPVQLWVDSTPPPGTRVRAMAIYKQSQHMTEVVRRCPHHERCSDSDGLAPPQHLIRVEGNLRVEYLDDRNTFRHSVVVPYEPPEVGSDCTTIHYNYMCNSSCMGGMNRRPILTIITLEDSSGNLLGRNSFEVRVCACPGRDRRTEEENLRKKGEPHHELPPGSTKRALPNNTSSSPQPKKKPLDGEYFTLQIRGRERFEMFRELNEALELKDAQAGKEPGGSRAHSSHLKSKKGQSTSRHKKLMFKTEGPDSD

| Compound | activation [1] | Potency [2] | Potency [3] | Potency [4] | viability [5] | Potency [6] | Potency [7] | Potency [8] | Potency [9] | Potency [10] | Potency [11] | Potency [12] |
| --- | --- | --- | --- | --- | --- | --- | --- | --- | --- | --- | --- | --- |
| COc1ccc(CCN(C)CCCC(C#N)(c2ccc(OC)c(OC)c2)C(C)C)cc1OC (centres undefined) | -12.4% (inactive) and 7.69% (inactive) | inactive | inactive | inactive | 94.7% (inactive) | inactive |  |  |  |  |  |  |
| O=C1NC(c2cccc([N+](=O)[O-])c2)=CCN1c1ccccc1O | 5.67% (inactive) and -12.4% (inactive) | inactive | inactive |  |  |  | inactive |  |  |  |  |  |
| O=C(CCc1ccc(O)cc1)c1c(O)cc(O)cc1O | 27.3% (inactive) and 7.98% (inactive) | inactive | inactive | inactive | 105% (inactive) | inactive |  |  |  |  |  |  |
| Cc1ccc2c(c1)C(N1CCN(C)CC1)=Nc1cccnc1N2 | 13.7% (inactive) | inactive | inactive |  |  |  | 12.7 µM (active) |  |  |  |  |  |
| Clc1ccc(C(c2ccc(Cl)cc2)n2cc[n+](CC(OCc3ccc(Cl)cc3Cl)c3ccc(Cl)cc3Cl)c2)cc1 (centres undefined) | 29.4% (inactive) | inactive | inactive | inactive |  | 26.3 µM (active) |  | 5.9 µM (active) | 8.33 µM (active) | 9.34 µM (active) | 18.6 µM (active) |  |
| Nc1nc(OCc2ccccc2)c2[nH]cnc2n1 | 4.06% (inactive) | inactive | inactive | inactive |  | inactive |  |  |  |  |  | inactive |
| C[C@]12CC[C@@H]3c4ccc(O)cc4CC[C@H]3[C@@H]1CC[C@@H]2O | 63.8% (inactive) | inactive | inactive | inactive |  | 23.5 µM (active) |  |  |  | 20.9 µM (active) | 16.6 µM (active) | 14.8 µM (active) |
| Cc1cccc(-c2[nH]c(C(C)(C)C)nc2-c2ccc3nccnc3c2)n1 | -6.37% (inactive) and 25.5% (inactive) | inactive | inactive | inactive |  |  |  | inactive |  |  |  | inactive |
